Assay [1] deals with T1, Serine/threonine-protein kinase Nek9 (Homo sapiens) (UniProt Q8TD19).
T1 sequence (whole entry): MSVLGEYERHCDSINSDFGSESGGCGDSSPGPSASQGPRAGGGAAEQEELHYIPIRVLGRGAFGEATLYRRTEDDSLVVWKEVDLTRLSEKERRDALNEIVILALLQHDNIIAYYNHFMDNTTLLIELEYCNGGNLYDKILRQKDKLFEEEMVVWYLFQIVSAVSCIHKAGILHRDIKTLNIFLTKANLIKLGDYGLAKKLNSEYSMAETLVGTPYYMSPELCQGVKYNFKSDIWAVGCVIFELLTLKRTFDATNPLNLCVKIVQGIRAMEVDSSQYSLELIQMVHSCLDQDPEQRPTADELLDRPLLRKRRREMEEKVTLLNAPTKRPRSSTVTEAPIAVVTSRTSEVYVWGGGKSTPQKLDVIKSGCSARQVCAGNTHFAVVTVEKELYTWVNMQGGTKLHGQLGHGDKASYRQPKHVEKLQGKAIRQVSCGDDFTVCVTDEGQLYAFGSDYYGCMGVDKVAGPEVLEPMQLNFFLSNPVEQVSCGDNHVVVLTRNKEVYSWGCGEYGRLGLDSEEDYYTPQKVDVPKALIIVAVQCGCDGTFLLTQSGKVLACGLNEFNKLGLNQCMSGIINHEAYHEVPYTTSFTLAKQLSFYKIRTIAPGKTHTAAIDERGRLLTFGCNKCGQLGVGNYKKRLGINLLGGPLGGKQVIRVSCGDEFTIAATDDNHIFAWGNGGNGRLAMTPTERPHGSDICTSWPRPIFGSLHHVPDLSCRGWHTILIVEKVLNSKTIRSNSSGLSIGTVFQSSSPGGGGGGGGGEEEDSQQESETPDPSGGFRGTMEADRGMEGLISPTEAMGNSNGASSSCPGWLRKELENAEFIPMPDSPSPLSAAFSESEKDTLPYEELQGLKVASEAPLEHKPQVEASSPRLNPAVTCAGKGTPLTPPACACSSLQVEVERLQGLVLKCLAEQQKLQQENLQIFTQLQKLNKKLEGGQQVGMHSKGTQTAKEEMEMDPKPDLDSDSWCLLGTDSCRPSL
Conditions: at 1 µM.

For assay [2], the target named is Serine/threonine-protein kinase PLK1 (Homo sapiens) (UniProt P53350). Conditions: at 0.1 µM.
The target is the same in assay [3]. The conditions noted are these: at 1 µM.
The target in assay [4] is T2, Dual specificity protein kinase TTK (Homo sapiens) (UniProt P33981).
T2 sequence (whole entry): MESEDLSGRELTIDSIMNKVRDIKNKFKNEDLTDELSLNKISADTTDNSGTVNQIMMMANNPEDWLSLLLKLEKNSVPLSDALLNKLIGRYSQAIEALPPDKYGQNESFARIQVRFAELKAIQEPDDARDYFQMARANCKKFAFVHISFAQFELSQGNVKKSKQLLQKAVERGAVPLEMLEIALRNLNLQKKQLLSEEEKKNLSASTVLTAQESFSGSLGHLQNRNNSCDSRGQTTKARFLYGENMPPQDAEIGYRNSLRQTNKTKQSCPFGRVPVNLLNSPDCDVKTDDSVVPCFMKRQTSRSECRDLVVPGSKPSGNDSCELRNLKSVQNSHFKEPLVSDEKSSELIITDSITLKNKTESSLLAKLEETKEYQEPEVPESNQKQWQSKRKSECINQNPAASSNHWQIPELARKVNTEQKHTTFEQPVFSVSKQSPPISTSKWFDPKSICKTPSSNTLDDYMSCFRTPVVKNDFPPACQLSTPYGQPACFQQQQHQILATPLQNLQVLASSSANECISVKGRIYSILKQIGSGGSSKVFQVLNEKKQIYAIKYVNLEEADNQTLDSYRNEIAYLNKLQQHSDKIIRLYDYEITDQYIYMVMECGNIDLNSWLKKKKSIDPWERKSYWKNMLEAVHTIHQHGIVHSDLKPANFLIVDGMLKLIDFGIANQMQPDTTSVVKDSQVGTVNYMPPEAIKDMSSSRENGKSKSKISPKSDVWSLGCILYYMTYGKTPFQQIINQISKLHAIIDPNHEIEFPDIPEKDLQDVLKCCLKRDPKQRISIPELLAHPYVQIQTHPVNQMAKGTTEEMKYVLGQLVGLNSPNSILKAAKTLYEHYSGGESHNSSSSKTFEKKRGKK
Conditions: at 0.1 µM.

Assay [5] relates to T3, Receptor-type tyrosine-protein kinase FLT3 (Homo sapiens), P36888 [D835Y].
T3 sequence (whole entry): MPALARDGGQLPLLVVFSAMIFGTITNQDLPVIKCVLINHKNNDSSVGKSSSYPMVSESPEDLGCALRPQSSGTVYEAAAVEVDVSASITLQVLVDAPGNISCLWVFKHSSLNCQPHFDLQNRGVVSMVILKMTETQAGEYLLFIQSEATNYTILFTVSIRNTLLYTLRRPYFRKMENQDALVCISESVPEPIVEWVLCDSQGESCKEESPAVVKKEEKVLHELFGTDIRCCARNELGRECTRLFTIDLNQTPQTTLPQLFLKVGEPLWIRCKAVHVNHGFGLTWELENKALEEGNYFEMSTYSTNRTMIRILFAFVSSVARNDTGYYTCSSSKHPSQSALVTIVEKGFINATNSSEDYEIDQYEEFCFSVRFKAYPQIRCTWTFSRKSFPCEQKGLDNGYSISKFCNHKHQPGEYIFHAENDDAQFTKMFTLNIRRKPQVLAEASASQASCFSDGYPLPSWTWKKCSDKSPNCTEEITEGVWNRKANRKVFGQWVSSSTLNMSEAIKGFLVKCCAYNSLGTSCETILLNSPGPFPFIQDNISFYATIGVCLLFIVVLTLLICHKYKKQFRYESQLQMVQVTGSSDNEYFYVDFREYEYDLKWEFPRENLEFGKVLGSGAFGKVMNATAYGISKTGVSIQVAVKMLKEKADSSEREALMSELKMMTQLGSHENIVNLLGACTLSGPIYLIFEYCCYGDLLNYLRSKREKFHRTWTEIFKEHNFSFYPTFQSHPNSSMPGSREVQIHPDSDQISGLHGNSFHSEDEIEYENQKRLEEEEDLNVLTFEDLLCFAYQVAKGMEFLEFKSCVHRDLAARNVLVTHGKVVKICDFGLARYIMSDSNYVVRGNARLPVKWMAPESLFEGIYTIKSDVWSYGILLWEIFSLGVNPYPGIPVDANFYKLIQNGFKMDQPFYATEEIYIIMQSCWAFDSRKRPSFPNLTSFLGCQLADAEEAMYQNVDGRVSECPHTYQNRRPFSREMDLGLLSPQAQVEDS
Conditions: at 1 µM.

Assay [6] has as its target Vascular endothelial growth factor receptor 3 (Homo sapiens) (UniProt P35916). Conditions: at 0.1 µM.
The target is the same in assay [7]. Conditions: at 1 µM.
Assay [8] has as its target Macrophage colony-stimulating factor 1 receptor (Homo sapiens) (UniProt P07333). The conditions noted are these: at 0.1 µM.
Assay [9] has the same target. Conditions: at 1 µM.
The target of assay [10] is Tyrosine-protein kinase Fyn (Homo sapiens) (UniProt P06241). Conditions: at 0.1 µM.
Tyrosine-protein kinase Fyn (Homo sapiens), sequence (P06241 2-537 limits assumed): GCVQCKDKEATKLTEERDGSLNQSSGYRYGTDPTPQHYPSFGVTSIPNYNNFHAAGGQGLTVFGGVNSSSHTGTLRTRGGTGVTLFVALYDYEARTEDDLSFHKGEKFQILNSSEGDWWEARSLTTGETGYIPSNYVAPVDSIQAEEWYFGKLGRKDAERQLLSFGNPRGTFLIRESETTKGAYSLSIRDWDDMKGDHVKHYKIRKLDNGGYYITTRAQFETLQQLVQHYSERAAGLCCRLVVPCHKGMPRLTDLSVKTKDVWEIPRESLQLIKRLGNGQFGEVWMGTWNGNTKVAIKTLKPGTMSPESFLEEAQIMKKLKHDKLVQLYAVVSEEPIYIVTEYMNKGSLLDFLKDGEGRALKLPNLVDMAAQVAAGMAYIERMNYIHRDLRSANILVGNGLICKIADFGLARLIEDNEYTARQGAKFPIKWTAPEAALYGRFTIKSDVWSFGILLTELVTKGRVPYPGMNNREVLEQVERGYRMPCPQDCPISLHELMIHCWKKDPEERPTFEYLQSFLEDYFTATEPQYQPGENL

Serine/threonine-protein kinase PLK1 (Homo sapiens), sequence (P53350 whole entry): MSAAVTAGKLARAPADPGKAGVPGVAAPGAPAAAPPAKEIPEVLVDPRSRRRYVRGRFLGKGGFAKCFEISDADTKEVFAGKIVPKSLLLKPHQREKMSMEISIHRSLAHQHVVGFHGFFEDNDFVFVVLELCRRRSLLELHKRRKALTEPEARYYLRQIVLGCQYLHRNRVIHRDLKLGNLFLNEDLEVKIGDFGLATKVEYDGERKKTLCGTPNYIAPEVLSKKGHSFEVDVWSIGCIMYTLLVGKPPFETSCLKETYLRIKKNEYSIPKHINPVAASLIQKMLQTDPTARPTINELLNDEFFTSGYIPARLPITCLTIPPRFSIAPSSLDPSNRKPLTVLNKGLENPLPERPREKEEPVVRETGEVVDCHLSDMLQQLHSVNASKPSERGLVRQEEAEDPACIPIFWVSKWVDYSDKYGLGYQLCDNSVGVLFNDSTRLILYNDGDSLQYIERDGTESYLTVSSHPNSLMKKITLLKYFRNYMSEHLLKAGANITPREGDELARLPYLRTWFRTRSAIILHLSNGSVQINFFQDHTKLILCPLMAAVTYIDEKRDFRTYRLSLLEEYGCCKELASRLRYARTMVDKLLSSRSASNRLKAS
Macrophage colony-stimulating factor 1 receptor (Homo sapiens), sequence (P07333 whole entry): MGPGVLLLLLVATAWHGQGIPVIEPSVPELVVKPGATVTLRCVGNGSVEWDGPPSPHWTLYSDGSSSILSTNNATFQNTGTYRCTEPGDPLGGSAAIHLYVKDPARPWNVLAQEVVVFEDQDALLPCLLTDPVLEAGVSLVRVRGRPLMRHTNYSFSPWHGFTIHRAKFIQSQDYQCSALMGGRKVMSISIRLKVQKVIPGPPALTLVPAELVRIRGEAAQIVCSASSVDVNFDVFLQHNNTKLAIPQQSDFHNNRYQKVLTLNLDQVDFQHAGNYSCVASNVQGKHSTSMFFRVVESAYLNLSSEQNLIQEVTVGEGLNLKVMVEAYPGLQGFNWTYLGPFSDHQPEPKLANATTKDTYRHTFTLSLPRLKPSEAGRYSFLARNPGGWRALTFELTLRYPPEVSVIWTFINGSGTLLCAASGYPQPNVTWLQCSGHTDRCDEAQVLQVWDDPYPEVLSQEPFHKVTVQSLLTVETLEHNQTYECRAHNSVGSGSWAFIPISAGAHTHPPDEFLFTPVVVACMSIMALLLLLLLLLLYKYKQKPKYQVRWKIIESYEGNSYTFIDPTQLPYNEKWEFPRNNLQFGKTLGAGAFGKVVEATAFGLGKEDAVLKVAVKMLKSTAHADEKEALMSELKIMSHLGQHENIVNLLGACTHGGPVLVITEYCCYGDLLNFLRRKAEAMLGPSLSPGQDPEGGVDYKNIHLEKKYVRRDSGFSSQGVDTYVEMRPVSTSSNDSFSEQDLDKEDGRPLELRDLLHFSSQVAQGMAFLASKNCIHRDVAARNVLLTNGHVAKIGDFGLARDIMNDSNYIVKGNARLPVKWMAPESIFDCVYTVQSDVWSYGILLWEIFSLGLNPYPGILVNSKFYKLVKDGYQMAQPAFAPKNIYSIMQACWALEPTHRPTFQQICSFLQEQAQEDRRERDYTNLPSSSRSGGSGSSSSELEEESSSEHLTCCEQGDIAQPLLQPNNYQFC
Vascular endothelial growth factor receptor 3 (Homo sapiens), sequence (P35916 whole entry): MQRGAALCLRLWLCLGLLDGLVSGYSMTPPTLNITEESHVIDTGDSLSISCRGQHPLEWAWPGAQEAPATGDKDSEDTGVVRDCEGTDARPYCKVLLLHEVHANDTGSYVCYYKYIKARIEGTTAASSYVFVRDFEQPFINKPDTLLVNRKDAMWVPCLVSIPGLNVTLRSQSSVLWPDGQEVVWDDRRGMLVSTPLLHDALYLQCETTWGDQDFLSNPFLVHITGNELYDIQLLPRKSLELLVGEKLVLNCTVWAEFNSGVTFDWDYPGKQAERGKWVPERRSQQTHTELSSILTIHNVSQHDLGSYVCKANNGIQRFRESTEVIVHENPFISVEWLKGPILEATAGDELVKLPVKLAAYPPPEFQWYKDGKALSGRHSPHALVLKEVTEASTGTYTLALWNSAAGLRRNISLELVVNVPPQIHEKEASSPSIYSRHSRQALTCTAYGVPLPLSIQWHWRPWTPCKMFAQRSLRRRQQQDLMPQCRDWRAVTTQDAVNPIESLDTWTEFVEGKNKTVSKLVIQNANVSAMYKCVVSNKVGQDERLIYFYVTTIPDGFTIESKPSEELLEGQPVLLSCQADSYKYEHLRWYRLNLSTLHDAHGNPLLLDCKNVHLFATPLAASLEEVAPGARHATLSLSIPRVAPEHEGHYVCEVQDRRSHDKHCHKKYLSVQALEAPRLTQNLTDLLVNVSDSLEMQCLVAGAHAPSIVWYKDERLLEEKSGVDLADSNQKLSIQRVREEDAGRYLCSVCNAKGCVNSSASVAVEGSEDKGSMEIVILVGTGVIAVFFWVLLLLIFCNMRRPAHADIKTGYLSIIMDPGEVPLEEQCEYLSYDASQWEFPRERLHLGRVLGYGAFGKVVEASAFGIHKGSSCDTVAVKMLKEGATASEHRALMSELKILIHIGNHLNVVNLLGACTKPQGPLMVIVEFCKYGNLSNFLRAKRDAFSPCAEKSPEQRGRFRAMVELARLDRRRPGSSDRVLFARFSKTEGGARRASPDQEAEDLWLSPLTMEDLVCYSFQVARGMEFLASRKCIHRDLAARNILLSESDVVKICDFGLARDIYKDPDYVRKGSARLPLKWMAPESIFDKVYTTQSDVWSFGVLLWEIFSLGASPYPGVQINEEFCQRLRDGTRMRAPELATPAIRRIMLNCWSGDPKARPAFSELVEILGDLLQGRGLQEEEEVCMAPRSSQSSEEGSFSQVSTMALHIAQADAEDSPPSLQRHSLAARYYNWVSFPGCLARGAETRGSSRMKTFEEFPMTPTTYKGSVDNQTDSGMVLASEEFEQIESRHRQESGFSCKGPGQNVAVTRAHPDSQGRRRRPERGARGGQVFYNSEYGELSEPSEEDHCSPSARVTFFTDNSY

`CCOc1ccc2c(-c3ccnc(Nc4cccc(C(F)(F)F)c4)n3)cnn2n1`: the inhibition was 4.9% in assay [1]; 0.64% in assay [2]; 1.39% in assay [3]; 3.43% in assay [4]; 5.75% in [5]; 2.01% in assay [6]. For the same molecule, the inhibition in [7] is 3.46%; in [8] it was -2.9%; in assay [9], 14.1%; in assay [10] it was 1.07%.
In the case of `Fc1ccc(-c2nn3ncccc3c2-c2ccnc(Nc3ccc4c(c3)OCCO4)n2)cc1`, the inhibition in assay [1] is 12%; in assay [2], 3.5%; in assay [3], 28.8%; in assay [4], 8.44%; in [5], 2.87%; in assay [6] it was 7.5%. In addition, the inhibition in assay [7] amounted to 47.7%; in assay [8], 14.4%; in [9], 59.1%; in assay [10] it was 47%.
With `Fc1cccc(COc2ccc(Nc3ncnc4sc(-c5ccco5)cc34)cc2Cl)c1`, the inhibition in assay [1] came out at 8.43%; in assay [2], 6.82%; in assay [3], 4.61%; in [4], 6.94%; in assay [5], 0.69%; in assay [6], 1.58%. The inhibition came to 3.49% in [7], 0.84% in [8], 8.62% in [9] and 0.36% in assay [10].
`COc1ccc(CNC(=O)c2ccc(-c3cc(-c4nnc(C)o4)ccc3C)cc2)cc1`: the inhibition in [1] is 6.3%; in [2] it was 2.95%; in assay [3], 1.61%; in assay [4], 1.98%; in assay [5], -2.55%; in assay [6] it was -1.03%. The inhibition was -1.53% in [7], 1.47% in assay [8], 0.46% in assay [9] and 0.71% in [10].
Regarding `CNC(=O)c1cncc(/C=C/c2ccccc2Cl)c1`, the inhibition in [1] is 3.22%; in assay [2], -0.94%; in [3], -0.72%; in assay [4], 1.16%; in assay [5] it was 7.46%; in assay [6], 15.2%. The inhibition in assay [7] was 13.6%; in assay [8], 3.45%; in assay [9], 4.05%; in [10] it was 2.42%.
For `COC(=O)Nc1nc2ccc(Oc3ccc(NC(=O)Nc4cccc(Cl)c4)cc3)cc2[nH]1`, the inhibition was 2.84% in assay [1]; -0.55% in [2]; 0.69% in assay [3]; 2.99% in assay [4]; 1.8% in assay [5]; 4.07% in [6]. For the same molecule, the inhibition in [7] came out at 9.34%; in [8] it was 16.5%; in assay [9], 45.2%; in [10], 0.86%.
On to `[O-][S+]1CCN(Cc2ccc(-c3ccc4ncnc(Nc5ccc(OCc6cccc(F)c6)c(Cl)c5)c4c3)o2)CC1`, for which the inhibition in assay [1] was 11.6%; in assay [2], 4.06%; in assay [3] it was 4.68%; in [4] it was 14.8%; in assay [5], -0.26%; in assay [6], 4.68%. Further, the inhibition turned out to be 7.72% in [7], 1.84% in assay [8], 5.71% in assay [9] and 1.57% in assay [10].
Turning to `NC(=O)c1sc(-n2cnc3ccc(C(F)(F)F)cc32)cc1OCc1ccccc1Br`, the inhibition in [1] was 28.9%; in assay [2], 81.4%; in assay [3], 94.3%; in [4] it was 8.68%; in assay [5] it was 5.89%; in assay [6], -1.7%. In addition, the inhibition in [7] was 3.99%; in [8] it was 0.91%; in [9], 3.49%; in assay [10], 2.36%.
As for `COc1cc2c(cc1Nc1nc(Nc3ccsc3C(N)=O)c3cc[nH]c3n1)N(C(=O)CN(C)C)CCC2(C)C`, the inhibition in assay [1] was determined as 9.86%; in [2], 56.7%; in assay [3] it was 89.4%; in assay [4], 40%; in assay [5], 22.1%; in assay [6], 3.15%. In addition, the inhibition in assay [7] was found to be 5.12%; in [8], 81.7%; in assay [9], 94.3%; in assay [10], 0.64%.

These data come from ChEMBL document CHEMBL1961873, “Compounds: GSK PKIS; Assays: Nanosyn kinase panel” (2012).
